# The full list was thinned out, with the strongest signals kept by preference.
# B1: Epa9 (Candida glabrata), CAGL0A01386g (protein)
# chain: MGSSHHHHHHSSGLVPRGSHMDITPFAHYPRPEGCSSPPNAVSVGLHMDLYNYPYLYVKNPRTGFTNDTDSDADGETDGDSAGGIEGRAGQCWNPEYQDPNFPRYGYKKYGSFGSSDHVNGKISWDHNEFKEGCKPIMARLPTAYNYPAKITFSNFTMVLSGYFKPKSTGLYKFEIHADDFILFNFGSKNAFECCNREESIDNFGPYVAYAMWPNEADQELEVYLFEDSYYPIRLFYNNRDYHSKFMVGFYPPNTEEITYDFDGYLYMLDDTGNECKDSIRYKTVCDD
# How the values were obtained:
# Test in all cases: glycan array binding signal (z-score within array); higher = stronger binding
# Conditions in all cases: glycan notation: IUPAC condensed, linker removed
# [1] = molecular target: Fuc(a1-2)Gal(b1-3)GlcNAc(b1-3)[Fuc(a1-2)Gal(b1-3)GlcNAc(b1-6)]GalNAc
# Summary of the method: (§1)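 The binding signal is a Z-score computed within each array and averaged over linkers. Arrays of the same protein sequence at different concentrations or buffers were also averaged together. Data originate from 3228 arrays in the Consortium for Functional Glycomics database, kept only where the protein sequence was available.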
# [2] = molecular target: Fuc(a1-2)Gal(b1-4)[Fuc(a1-3)]GlcNAc(b1-3)Gal(b1-4)[Fuc(a1-3)]GlcNAc
# Summary of the method: as §1
# [3] = molecular target: Fuc(a1-2)[Gal(a1-3)]Gal(b1-3)GlcNAc
# Summary of the method: as §1
# [4] = molecular target: Fuc(a1-2)[Gal(a1-3)]Gal(b1-4)GlcNAc(b1-3)GalNAc
# Summary of the method: as §1
# Gal(a1-3)Gal(b1-4)Glc = molecular target: Gal(a1-3)Gal(b1-4)Glc
# Summary of the method: as §1
# [5] = molecular target: Gal(a1-3)Gal(b1-4)GlcNAc(b1-2)Man(a1-3)[Gal(a1-3)Gal(b1-4)GlcNAc(b1-2)Man(a1-6)]Man(b1-4)GlcNAc(b1-4)GlcNAc
# Summary of the method: as §1
# [6] = molecular target: Gal(a1-4)Gal(b1-3)GlcNAc(b1-2)Man(a1-3)[Gal(a1-4)Gal(b1-3)GlcNAc(b1-2)Man(a1-6)]Man(b1-4)GlcNAc(b1-4)GlcNAc
# Summary of the method: as §1
# Gal(b1-2)Gal = molecular target: Gal(b1-2)Gal
# Summary of the method: as §1
# [7] = molecular target: Gal(b1-3)GalNAc(a1-3)[Fuc(a1-2)]Gal(b1-4)Glc
# Summary of the method: as §1
# [8] = molecular target: Gal(b1-3)GalNAc(b1-3)Gal(a1-4)Gal(b1-4)Glc
# Summary of the method: as §1
# [9] = molecular target: Gal(b1-3)GalNAc(b1-4)Gal(b1-4)Glc
# Summary of the method: as §1
# [10] = molecular target: Gal(b1-3)GlcNAc(b1-3)Gal(b1-3)GlcNAc
# Summary of the method: as §1
# Gal(b1-3)GlcNAc6S = molecular target: Gal(b1-3)GlcNAc6S
# Summary of the method: as §1
# [11] = molecular target: Gal(b1-3)[Fuc(a1-4)]GlcNAc(b1-2)Man(a1-3)[Gal(b1-3)[Fuc(a1-4)]GlcNAc(b1-2)Man(a1-6)]Man(b1-4)GlcNAc(b1-4)[Fuc(a1-6)]GlcNAc
# Summary of the method: as §1
# [12] = molecular target: Gal(b1-4)GlcNAc(b1-2)Man(a1-6)[GlcNAc(b1-2)Man(a1-3)]Man(b1-4)GlcNAc(b1-4)GlcNAc
# Summary of the method: as §1
# [13] = molecular target: Gal(b1-4)GlcNAc(b1-2)[Gal(b1-4)GlcNAc(b1-4)]Man(a1-3)[GlcNAc(b1-4)][Gal(b1-4)GlcNAc(b1-2)Man(a1-6)]Man(b1-4)GlcNAc(b1-4)GlcNAc
# Summary of the method: as §1
# [14] = molecular target: Gal(b1-4)GlcNAc(b1-3)Gal(b1-4)GlcNAc(b1-2)Man(a1-3)[Gal(b1-4)GlcNAc(b1-3)Gal(b1-4)GlcNAc(b1-2)Man(a1-6)]Man(b1-4)GlcNAc(b1-4)GlcNAc
# Summary of the method: as §1
# [15] = molecular target: Gal(b1-4)GlcNAc(b1-3)Gal(b1-4)GlcNAc(b1-3)Gal(b1-4)GlcNAc(b1-2)Man(a1-3)[Gal(b1-4)GlcNAc(b1-3)Gal(b1-4)GlcNAc(b1-3)Gal(b1-4)GlcNAc(b1-2)Man(a1-6)]Man(b1-4)GlcNAc(b1-4)[Fuc(a1-6)]GlcNAc
# Summary of the method: as §1
# [16] = molecular target: Gal(b1-4)GlcNAc(b1-3)Gal(b1-4)GlcNAc(b1-3)Gal(b1-4)GlcNAc(b1-3)Gal(b1-4)GlcNAc(b1-2)Man(a1-3)[Gal(b1-4)GlcNAc(b1-3)Gal(b1-4)GlcNAc(b1-3)Gal(b1-4)GlcNAc(b1-3)Gal(b1-4)GlcNAc(b1-2)Man(a1-6)]Man(b1-4)GlcNAc(b1-4)GlcNAc
# Summary of the method: as §1
# [17] = molecular target: Gal(b1-4)GlcNAc(b1-3)Gal(b1-4)GlcNAc(b1-3)Gal(b1-4)GlcNAc(b1-3)Gal(b1-4)GlcNAc(b1-2)Man(a1-3)[Gal(b1-4)GlcNAc(b1-3)Gal(b1-4)GlcNAc(b1-3)Gal(b1-4)GlcNAc(b1-3)Gal(b1-4)GlcNAc(b1-2)Man(a1-6)]Man(b1-4)GlcNAc(b1-4)[Fuc(a1-6)]GlcNAc
# Summary of the method: as §1
# [18] = molecular target: Gal(b1-4)GlcNAc(b1-3)Gal(b1-4)GlcNAc(b1-3)Gal(b1-4)GlcNAc(b1-3)Gal(b1-4)GlcNAc(b1-2)[Gal(b1-4)GlcNAc(b1-3)Gal(b1-4)GlcNAc(b1-3)Gal(b1-4)GlcNAc(b1-3)Gal(b1-4)GlcNAc(b1-6)]Man(a1-6)[Gal(b1-4)GlcNAc(b1-3)Gal(b1-4)GlcNAc(b1-3)Gal(b1-4)GlcNAc(b1-3)Gal(b1-4)GlcNAc(b1-2)Man(a1-3)]Man(b1-4)GlcNAc(b1-4)[Fuc(a1-6)]GlcNAc
# Summary of the method: as §1
# [19] = molecular target: Gal(b1-4)GlcNAc(b1-3)Gal(b1-4)GlcNAc(b1-3)Gal(b1-4)GlcNAc(b1-3)Gal(b1-4)GlcNAc(b1-3)Gal(b1-4)GlcNAc(b1-2)Man(a1-3)[Gal(b1-4)GlcNAc(b1-3)Gal(b1-4)GlcNAc(b1-3)Gal(b1-4)GlcNAc(b1-3)Gal(b1-4)GlcNAc(b1-3)Gal(b1-4)GlcNAc(b1-2)Man(a1-6)]Man(b1-4)GlcNAc(b1-4)GlcNAc
# Summary of the method: as §1
# [20] = molecular target: Gal(b1-4)GlcNAc(b1-3)Gal(b1-4)GlcNAc(b1-3)Gal(b1-4)GlcNAc(b1-3)Gal(b1-4)GlcNAc(b1-3)Gal(b1-4)GlcNAc(b1-2)Man(a1-3)[Gal(b1-4)GlcNAc(b1-3)Gal(b1-4)GlcNAc(b1-3)Gal(b1-4)GlcNAc(b1-3)Gal(b1-4)GlcNAc(b1-3)Gal(b1-4)GlcNAc(b1-2)Man(a1-6)]Man(b1-4)GlcNAc(b1-4)[Fuc(a1-6)]GlcNAc
# Summary of the method: as §1
# [21] = molecular target: Gal(b1-4)GlcNAc(b1-3)Gal(b1-4)GlcNAc(b1-3)Gal(b1-4)GlcNAc(b1-3)Gal(b1-4)GlcNAc(b1-3)Gal(b1-4)GlcNAc(b1-2)[Gal(b1-4)GlcNAc(b1-3)Gal(b1-4)GlcNAc(b1-3)Gal(b1-4)GlcNAc(b1-3)Gal(b1-4)GlcNAc(b1-3)Gal(b1-4)GlcNAc(b1-6)]Man(a1-6)[Gal(b1-4)GlcNAc(b1-3)Gal(b1-4)GlcNAc(b1-3)Gal(b1-4)GlcNAc(b1-3)Gal(b1-4)GlcNAc(b1-3)Gal(b1-4)GlcNAc(b1-2)Man(a1-3)]Man(b1-4)GlcNAc(b1-4)[Fuc(a1-6)]GlcNAc
# Summary of the method: as §1
# [22] = molecular target: Gal(b1-4)GlcNAc(b1-3)Gal(b1-4)GlcNAc(b1-3)Gal(b1-4)GlcNAc(b1-3)Gal(b1-4)GlcNAc(b1-3)Gal(b1-4)GlcNAc(b1-3)Gal(b1-4)GlcNAc(b1-2)Man(a1-3)[Gal(b1-4)GlcNAc(b1-3)Gal(b1-4)GlcNAc(b1-3)Gal(b1-4)GlcNAc(b1-3)Gal(b1-4)GlcNAc(b1-3)Gal(b1-4)GlcNAc(b1-3)Gal(b1-4)GlcNAc(b1-2)Man(a1-6)]Man(b1-4)GlcNAc(b1-4)GlcNAc
# Summary of the method: as §1
# [23] = molecular target: Gal3S(b1-4)[Fuc(a1-3)]Glc6S
# Summary of the method: as §1
# Gal4S6S(b1-4)GlcNAc = molecular target: Gal4S6S(b1-4)GlcNAc
# Summary of the method: as §1
# Gal6S(b1-3)GlcNAc = molecular target: Gal6S(b1-3)GlcNAc
# Summary of the method: as §1
# [24] = molecular target: GalNAc(b1-3)Gal(a1-6)Gal(b1-4)Glc
# Summary of the method: as §1
# GalNAc(b1-3)GlcNAc = molecular target: GalNAc(b1-3)GlcNAc
# Summary of the method: as §1
binder,measurement,setting,value
B1,glycan array binding signal (z-score),[1],-0.296
same,glycan array binding signal (z-score),[2],-0.521
same,glycan array binding signal (z-score),[3],-0.32
same,glycan array binding signal (z-score),[4],-0.304
same,glycan array binding signal (z-score),Gal(a1-3)Gal(b1-4)Glc,0.746
same,glycan array binding signal (z-score),[5],4.07
same,glycan array binding signal (z-score),[6],4.05
same,glycan array binding signal (z-score),Gal(b1-2)Gal,0.38
same,glycan array binding signal (z-score),[7],1.58
same,glycan array binding signal (z-score),[8],1.98
same,glycan array binding signal (z-score),[9],4.13
same,glycan array binding signal (z-score),[10],-0.11
same,glycan array binding signal (z-score),Gal(b1-3)GlcNAc6S,-0.028
same,glycan array binding signal (z-score),[11],-0.377
same,glycan array binding signal (z-score),[12],0.1
same,glycan array binding signal (z-score),[13],1.34
same,glycan array binding signal (z-score),[14],1.3
same,glycan array binding signal (z-score),[15],3.45
same,glycan array binding signal (z-score),[16],4.82
same,glycan array binding signal (z-score),[17],4.74
same,glycan array binding signal (z-score),[18],5.31
same,glycan array binding signal (z-score),[19],5.73
same,glycan array binding signal (z-score),[20],5.38
same,glycan array binding signal (z-score),[21],6.29
same,glycan array binding signal (z-score),[22],4.6
same,glycan array binding signal (z-score),[23],-0.318
same,glycan array binding signal (z-score),Gal4S6S(b1-4)GlcNAc,-0.491
same,glycan array binding signal (z-score),Gal6S(b1-3)GlcNAc,-0.361
same,glycan array binding signal (z-score),[24],-0.468
same,glycan array binding signal (z-score),GalNAc(b1-3)GlcNAc,-0.486
